Experimental data: PubChem BioAssay (NCATS)
Results filed as inconclusive are left out. Activity calls are given as the source filed them. Calls follow the shape of the dose curve; as a rule, active = well fitted curve in the direction sought with a large enough effect; inconclusive = small, poorly fitted or top-dose-only effect, or another doubt; inactive = no such curve, though single readings can be large; an effect the other way counts as inactive or inconclusive.

What was measured:
[1] = Quantitative High-Throughput drug screen in 47 multiple myeloma cell lines against the NCATS MIPE library collection: JIM3_ECACC cell viability assay (AID 1918963; also: nearly all actives have a fitted effect of over 35% in size)
Procedure, shortened: (§1)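 Viability readout: CellTiter-Glo luminescence following 5 min room-temperature incubation with reagent. Prior exposure: 48 h, 37C, humidified 5% CO2, 500 cells per well.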

[2] = Quantitative High-Throughput drug screen in 47 multiple myeloma cell lines against the NCATS MIPE library collection: INA6_PLB cell viability assay (AID 1918965; also: nearly all actives have a fitted effect of over 55% in size)
Procedure, shortened: (§2)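 Approved and investigational drugs from MIPE 4.0 were added by pin tool to 500 cells per well. After 48 hours at 37C, ATP-based CellTiter-Glo luminescence indicated remaining viability.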

[3] = Quantitative High-Throughput drug screen in 47 multiple myeloma cell lines against the NCATS MIPE library collection: JJN3_DSMZ cell viability assay (AID 1918966; also: nearly all actives have a fitted effect of over 50% in size)
Procedure, shortened: (§3)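 We plated 500 myeloma cells per well, pinned in MIPE 4.0 compounds, and incubated for 48 hours at 37C. ATP was then quantified with CellTiter-Glo, with DMSO and media-only wells defining 100% and 0%.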

[4] = Quantitative High-Throughput drug screen in 47 multiple myeloma cell lines against the NCATS MIPE library collection: Karpas25_ECACC cell viability assay (AID 1918968; also: nearly all actives have a fitted effect of over 35% in size)
Procedure, shortened: as §3

[5] = Quantitative High-Throughput drug screen in 47 multiple myeloma cell lines against the NCATS MIPE library collection: KMS12BM_JCRB cell viability assay (AID 1918971); also: nearly all actives have a fitted effect of over 35% in size
Procedure, shortened: as §2

[6] = Quantitative High-Throughput drug screen in 47 multiple myeloma cell lines against the NCATS MIPE library collection: KMS26_JCRB cell viability assay (AID 1918975); also: nearly all actives have a fitted effect of over 45% in size
Procedure, shortened: as §2

[7] = Quantitative High-Throughput drug screen in 47 multiple myeloma cell lines against the NCATS MIPE library collection: MMM1_PLB cell viability assay (AID 1918976); also: nearly all actives have a fitted effect of over 35% in size
Procedure, shortened: (§4)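 MIPE 4.0 approved/investigational drugs; 500 cells/well; 48 h 37 °C humidified 5% CO2; CTG luminescence readout; DMSO = 100%, media = 0% viability.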

[8] = Quantitative High-Throughput drug screen in 47 multiple myeloma cell lines against the NCATS MIPE library collection: MOLP8_DSMZ cell viability assay (AID 1918977); also: nearly all actives have a fitted effect of over 45% in size
Procedure, shortened: as §4

[9] = Quantitative High-Throughput drug screen in 47 multiple myeloma cell lines against the NCATS MIPE library collection: NCIH929_DSMZ cell viability assay (AID 1918978); also: nearly all actives have a fitted effect of over 35% in size
Procedure, shortened: as §4

[10] = Quantitative High-Throughput drug screen in 47 multiple myeloma cell lines against the NCATS MIPE library collection: MM1S_ATCC cell viability assay (AID 1918980); also: nearly all actives have a fitted effect of over 45% in size
Procedure, shortened: as §4

[11] = Quantitative High-Throughput drug screen in 47 multiple myeloma cell lines against the NCATS MIPE library collection: H1112_PLB cell viability assay (AID 1918967; also: nearly all actives have a fitted effect of over 30% in size)
Procedure, shortened: as §3

[12] = Quantitative High-Throughput drug screen in 47 multiple myeloma cell lines against the NCATS MIPE library collection: KMS12PE_JCRB cell viability assay (AID 1918972); also: nearly all actives have a fitted effect of over 30% in size
Procedure, shortened: as §2

[13] = Quantitative High-Throughput drug screen in 47 multiple myeloma cell lines against the NCATS MIPE library collection: KHM11_PLB cell viability assay (AID 1918962); also: nearly all actives have a fitted effect of over 35% in size
Procedure, shortened: as §1

[14] = Quantitative High-Throughput drug screen in 47 multiple myeloma cell lines against the NCATS MIPE library collection: KMS21BM_JCRB cell viability assay (AID 1918974); settings: ATP luminescence, 48 h; viability: at 45.8 µM (top of the series)
Procedure, shortened: as §3

[15] = Quantitative High-Throughput drug screen in 47 multiple myeloma cell lines against the NCATS MIPE library collection: OCIMY1_PLB cell viability assay (AID 1918979); also: nearly all actives have a fitted effect of over 35% in size
Procedure, shortened: as §4

[16] = Quantitative High-Throughput drug screen in 47 multiple myeloma cell lines against the NCATS MIPE library collection: JIM1_ECACC cell viability assay (AID 1918964)
Procedure, shortened: as §3

[17] = Quantitative High-Throughput drug screen in 47 multiple myeloma cell lines against the NCATS MIPE library collection: KMS27_JCRB cell viability assay (AID 1918970); settings: KMS27 myeloma cells, CellTiter-Glo ATP viability, 48 h; viability (% of DMSO): at 45.8 µM (top of the series); also: nearly all actives have a fitted effect of over 30% in size
Procedure, shortened: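 ATP-based viability (CellTiter-Glo luminescence) is measured in cells treated 48 h with approved and investigational drugs at 37 °C. Controls are DMSO-only wells for full viability and media-only wells for none.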

[18] = Quantitative High-Throughput drug screen in 47 multiple myeloma cell lines against the NCATS MIPE library collection: KMS20_JCRB cell viability assay (AID 1918973); also: nearly all actives have a fitted effect of over 45% in size
Procedure, shortened: as §3
Potency is read from the fitted curve at half-maximal effect.

SMILES | Potency [1] | Potency [2] | Potency [3] | Potency [4] | Potency [5] | Potency [6] | Potency [7] | Potency [8] | Potency [9] | Potency [10] | Potency [11] | Potency [12] | Potency [13] | Potency [14] | Potency [15] | Potency [16] | Potency [17] | Potency [18]
COc1cc2c(cc1Cc1cccc(Cl)c1F)c(=O)c(C(=O)O)cn2[C@H](CO)C(C)C | 20.9 µM (active) | 13.2 µM (active) | 16.6 µM (active) | 14.8 µM (active) | 6.62 µM (active) | 20.9 µM (active) | 16.6 µM (active) | 13.2 µM (active) | 18.7 µM (active) | 16.6 µM (active) |  |  |  |  |  |  |  | 
Cc1cc2nc3c(=O)[nH]c(=O)nc-3n(CC(O)C(O)C(O)CO)c2cc1C (stereo unspecified) | inactive | inactive | 2.64 µM (active) | inactive |  |  |  | inactive | inactive | inactive | inactive | inactive |  |  |  |  |  | 
O=C1NC(=O)C(=Cc2ccc(-c3ccc(F)cc3O)o2)S1 | inactive | 7.43 µM (active) |  |  | 37.2 µM (active) |  | 2.96 µM (active) |  |  | 16.6 µM (active) | 20.9 µM (active) | inactive |  |  |  |  |  | 
Cc1cc(-c2ncc(CC(=O)Nc3ccc(-c4cnccn4)cn3)cc2C)ccn1 |  | 10.5 µM (active) | 6.62 µM (active) | 10.5 µM (active) | 6.62 µM (active) |  | 16.6 µM (active) |  | 20.9 µM (active) | 18.7 µM (active) |  |  | 14.8 µM (active) | 18.7 µM (active) | inactive |  |  | 
COc1nc(C)cnc1NS(=O)(=O)c1cccnc1-c1ccc(-c2nnco2)cc1 | inactive | inactive | 1.87 µM (active) |  |  |  | 5.26 µM (active) |  | inactive | inactive | inactive | inactive |  |  | inactive | inactive | inactive | 
O=C(Nc1ccc(OC(F)(F)F)cc1)c1sccc1NCc1ccnc2ccccc12 |  | 18.7 µM (active) | 9.35 µM (active) | 13.2 µM (active) | 14.8 µM (active) | 18.7 µM (active) | 16.6 µM (active) |  | 20.9 µM (active) | 20.9 µM (active) |  | 18.7 µM (active) | inactive |  |  |  |  | 
CN(C)CCN(C)C(=O)c1ccc(NC(=O)Nc2ccc(-c3nc(N4CCOCC4)c4ccn(CC(F)(F)F)c4n3)cc2)cc1 | 0.105 µM (active) |  | 0.0372 µM (active) |  | 0.209 µM (active) | 0.0526 µM (active) | 0.0296 µM (active) | 0.0066 µM (active) | 0.0083 µM (active) | 0.0526 µM (active) | 3.32 µM (active) | 0.132 µM (active) |  |  | 7.43 µM (active) | 0.001 µM (active) | 0.001 µM (active) | 0.0418 µM (active)
Cc1nc(C(=O)NCC(=O)O)c(O)c2ccc(Oc3ccccc3)cc12 | inactive | inactive |  | inactive |  | inactive | 0.0053 µM (active) |  | inactive |  | inactive |  |  |  | inactive |  |  | 
CNC(=O)c1ccc2c(C(=Nc3cccc(CN(C)C)c3)c3ccccc3)c(O)[nH]c2c1 |  | 20.9 µM (active) | 2.64 µM (active) |  | inactive | 0.662 µM (active) |  |  | 14.8 µM (active) |  | 14.8 µM (active) | 18.7 µM (active) | 1.32 µM (active) |  |  |  | 2.35 µM (active) | 
Cc1ccccc1C(=O)c1ccc(Nc2ccc(Br)cc2N)cc1Cl |  | 18.7 µM (active) |  | 18.7 µM (active) | 14.8 µM (active) |  | 16.6 µM (active) |  | 23.5 µM (active) | 6.62 µM (active) |  | 7.43 µM (active) |  |  |  |  | 6.62 µM (active) | 14.8 µM (active)
CO[C@@H]1C(N(C)C(=O)c2ccccc2)C[C@H]2O[C@]1(C)n1c3ccccc3c3c4c(c5c6ccccc6n2c5c31)C(=O)NC4=O (stereo partly specified) | 6.62 µM (active) | 1.48 µM (active) |  |  | inactive | 1.32 µM (active) |  |  |  |  |  | 1.66 µM (active) |  |  |  |  |  | 
O=C(Nc1cccc2c(=O)cc(-c3nn[nH]n3)oc12)c1ccc(OCCCCc2ccccc2)cc1 |  | 18.7 µM (active) |  | 18.7 µM (active) |  |  |  | inactive |  | 23.5 µM (active) |  | 20.9 µM (active) |  |  |  |  |  | 
COc1cc2c(cc1OC)[C@@H]1Cc3ccc(OC)c(OC)c3CN1CC2 | inactive |  | 20.9 µM (active) | 16.6 µM (active) | 18.7 µM (active) | 4.69 µM (active) | 16.6 µM (active) | 7.43 µM (active) | inactive | 2.96 µM (active) | inactive | 0.332 µM (active) |  |  | inactive |  | inactive | 
CC(C)(F)C[C@H](N[C@@H](c1ccc(-c2ccc(S(C)(=O)=O)cc2)cc1)C(F)(F)F)C(=O)NC1(C#N)CC1 | 0.0833 µM (active) |  |  | inactive |  |  |  |  | inactive | inactive | inactive |  |  |  |  |  | inactive | 
CN1CCc2c(n(Cc3ccc(C(=O)NO)cc3)c3ccccc23)C1 |  | 4.69 µM (active) | 16.6 µM (active) | 16.6 µM (active) | 18.7 µM (active) | 14.8 µM (active) | 14.8 µM (active) | 18.7 µM (active) | 16.6 µM (active) | 16.6 µM (active) |  |  |  |  |  |  | 0.743 µM (active) | 
